Laboratory results reported in PubChem BioAssay (Tox21).
Values joined by “and” are separate entries in the source; they are usually repeats but may differ in a detail not shown here. Equal values may be shown once. Results filed as inconclusive are left out. Active and inactive are the calls of the source. The call rests on the fitted dose curve; in most records, active means well fitted curve in the direction sought with a large enough effect in the repeat runs; inconclusive means weak or mixed curves; inactive means no such curve, though single readings can be large; an effect the other way counts as inactive or inconclusive.

What was measured:
[1] = qHTS RealTime-Glo MT Cell Viability Assay in HEK293 cells - 40 hour (AID 1224874); details: RealTime-Glo luminescence; max response: stronger effect = lower value; further: nearly all actives have a fitted effect of over 50% in size; further: potency means the concentration at half of the fitted maximal effect
How it was run: (§1)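 Tox21 screen in HEK293 using RealTime-Glo MT chemistry, with cells and reagent co-dispensed. Luminescence proportional to viable cell number was captured at intervals during 40 h compound exposure at 37 C.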

[2] = A CellTox Green Cytotoxicity Assay to monitor cytotoxicity in HepG2 cells - 16 hour (AID 1224876); further: nearly all actives have a fitted effect of over 45% in size; further: potency means the concentration at half of the fitted maximal effect
How it was run: (§2)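 Nonlytic assay: viable cells exclude the dye, so fluorescence scales with cell death. HepG2 at 600 cells/well, compounds added after 5 h, signal read across 40 h.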

[3] = qHTS RealTime-Glo MT Cell Viability Assay in HepG2 cells - 32 hour (AID 1224877); further: nearly all actives have a fitted effect of over 55% in size; further: potency means the concentration at half of the fitted maximal effect
How it was run: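 Luminescence read-out: viable HepG2 cells reduce a prosubstrate to a NanoLuc substrate, giving a signal proportional to live cell number. Reads taken at 0, 8, 16, 24, 32 and 40 h of compound exposure at 37 C.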

[4] = A CellTox Green Cytotoxicity Assay to monitor cytotoxicity in HepG2 cells - 24 hour (AID 1224878); further: nearly all actives have a fitted effect of over 45% in size; further: potency means the concentration at half of the fitted maximal effect
How it was run: as §2

[5] = A CellTox Green Cytotoxicity Assay to monitor cytotoxicity in HepG2 cells - 40 hour (AID 1224879); further: nearly all actives have a fitted effect of over 40% in size; further: potency means the concentration at half of the fitted maximal effect
How it was run: as §2

[6] = qHTS RealTime-Glo MT Cell Viability Assay in HEK293 cells - 0 hour (AID 1224880); further: top concentration of the series differs between compounds; nearly all actives have a fitted effect of over 45% in size
How it was run: as §1

[7] = A CellTox Green Cytotoxicity Assay to monitor cytotoxicity in HEK293 cells - 32 hour (AID 1224881); further: nearly all actives have a fitted effect of over 40% in size; further: potency means the concentration at half of the fitted maximal effect
How it was run: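 Seeding of HEK293 cells together with cytotoxicity dye preceded a 5 h incubation at 37 C/5% CO2. Test compounds in DMSO were then added and fluorescence monitored across 40 h.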

[8] = A CellTox Green Cytotoxicity Assay to monitor cytotoxicity in HepG2 cells - 0 hour (AID 1224882); further: nearly all actives have a fitted effect of over 35% in size
How it was run: as §2

[9] = A CellTox Green Cytotoxicity Assay to monitor cytotoxicity in HepG2 cells - 32 hour (AID 1224883); further: nearly all actives have a fitted effect of over 50% in size; further: potency means the concentration at half of the fitted maximal effect
How it was run: as §2
On the % scale 0 is the no-effect control and ±100 the full control effect.

COc1cccc(OC)c1O
inactive: max response [1] 8.86% | Potency [2] | Potency [3] | Potency [4] | Potency [5] | Potency [6] | Potency [7] | Potency [8] | Potency [9]

Cc1cccc(C)c1NC(=O)CN1CCN(CCCC(c2ccc(F)cc2)c2ccc(F)cc2)CC1
active: Potency [1] 10.7 µM | Potency [2] 26.8 µM | Potency [3] 23.9 µM | Potency [4] 23.9 µM | Potency [5] 23.9 µM | Potency [9] 23.9 µM
inactive: Potency [6] | Potency [8]

Clc1cccnc1
inactive: max response [1] 0.202% | Potency [2] | Potency [3] | Potency [5] | Potency [6] | Potency [7] | Potency [8] | Potency [9]

CNCC[C@H](Oc1cccc2ccccc12)c1cccs1
active: Potency [1] 23.9 µM | Potency [2] 23.9 µM | Potency [3] 21.3 µM | Potency [4] 21.3 µM | Potency [5] 19 µM | Potency [9] 19 µM
inactive: Potency [8]

CCCCCCCCCCCCN(CCO)CCO
inactive: Potency [8]
active: Potency [1] 38.7 µM | Potency [2] 43.5 µM | Potency [3] 43.5 µM | Potency [4] 24.4 µM | Potency [7] 54.7 µM | Potency [9] 17.3 µM

CCC(C)c1ccccc1 (stereo not drawn)
inactive: max response [1] 6.63% | Potency [2] | Potency [3] | Potency [4] | Potency [5] | Potency [6] | Potency [8] | Potency [9]

CCCCOC(=O)C(C)CC (stereo not drawn)
inactive: max response [1] 1.36% | Potency [2] | Potency [4] | Potency [5] | Potency [6] | Potency [7] | Potency [9]

Clc1nc2ccccc2s1
inactive: max response [1] -10.6% | Potency [2] | Potency [3] | Potency [4] | Potency [5] | Potency [6] | Potency [7] | Potency [8] | Potency [9]

O=C(Nc1ccc(Cl)c(Cl)c1)c1cc(Cl)cc(Cl)c1O
inactive: Potency [2] | Potency [6] | Potency [8]
active: Potency [1] 4.9 µM | Potency [4] 9.77 µM | Potency [5] 8.71 µM | Potency [9] 11 µM

Clc1ccc(C(c2ccccc2Cl)C(Cl)Cl)cc1 (stereo not drawn)
inactive: max response [1] -26.4% | Potency [2] | Potency [3] | Potency [4] | Potency [6] | Potency [7] | Potency [8] | Potency [9]

CC(C)=CC1CC(C)CCO1 (stereo not drawn)
inactive: max response [1] 2.02% | Potency [2] | Potency [3] | Potency [4] | Potency [5] | Potency [6] | Potency [7] | Potency [9]

C[C@H]1O[C@@H](O[C@H]2[C@@H](O)C[C@H](O[C@H]3[C@@H](O)C[C@H](O[C@H]4CC[C@@]5(C)[C@H](CC[C@@H]6[C@@H]5C[C@@H](O)[C@]5(C)[C@@H](C7=CC(=O)OC7)CC[C@]65O)C4)O[C@@H]3C)O[C@@H]2C)C[C@H](O)[C@@H]1O
active: Potency [1] 61.7 nM and 54.3 nM
inactive: Potency [2] | Potency [4] | Potency [5] | Potency [6] | Potency [7] | Potency [8] | Potency [9]

CC1=CP(=O)(c2ccccc2)CC1 (stereo not drawn)
inactive: max response [1] 9.74% | Potency [2] | Potency [3] | Potency [4] | Potency [6] | Potency [8] | Potency [9]

O=C(c1ccccc1)c1cc(Cl)ccc1O
inactive: max response [1] -24.1% | Potency [2] | Potency [3] | Potency [4] | Potency [5] | Potency [6] | Potency [8] | Potency [9]

CC1(C)COCN1
inactive: max response [1] -0.12% | Potency [2] | Potency [3] | Potency [4] | Potency [6] | Potency [8] | Potency [9]

Oc1ccc(-c2ccccc2)c(Cl)c1
active: Potency [1] 21.9 µM | Potency [2] 49 µM | Potency [4] 49 µM | Potency [5] 49 µM | Potency [9] 49 µM
inactive: Potency [3] | Potency [6]

Cc1cncc(C)c1
inactive: max response [1] 0.584% | Potency [2] | Potency [3] | Potency [5] | Potency [6] | Potency [8] | Potency [9]

c1ccc(Sc2ccccc2)cc1
inactive: max response [1] 1.6% | Potency [2] | Potency [3] | Potency [4] | Potency [6] | Potency [7]

CCN(CC)CCSC(=O)C(c1ccccc1)c1ccccc1
inactive: max response [1] -12.3% | Potency [2] | Potency [3] | Potency [4] | Potency [6] | Potency [8]

Brc1ccccc1-c1ccccc1
active: Potency [2] 41.3 µM | Potency [4] 46.3 µM | Potency [5] 1.84 µM | Potency [7] 20.7 µM | Potency [9] 46.3 µM
inactive: max response [1] -2.43% | Potency [3] | Potency [6] | Potency [8]

COc1cc(C(=O)NS(=O)(=O)c2ccccc2C)ccc1Cc1cn(C)c2ccc(NC(=O)OC3CCCC3)cc12
inactive: max response [1] -0.13% | Potency [2] | Potency [3] | Potency [4] | Potency [5] | Potency [6] | Potency [9]

CCOCN(C(=O)CS(=O)(=O)O)c1c(C)cccc1CC
inactive: max response [1] 8.02% | Potency [2] | Potency [4] | Potency [5] | Potency [6] | Potency [7] | Potency [8] | Potency [9]

S=C(SSSSSSC(=S)N1CCCCC1)N1CCCCC1
active: Potency [1] 0.192 µM
inactive: cytotoxicity increase [2] -6.85% [at 15.8 µM] | activity change, negative = cytotoxic [3] -24.5% [at 15.8 µM] | cytotoxicity [4] -0.0697% [at 15.8 µM] | activity change, negative = cytotoxicity [6] -11.8% [at 15.8 µM] | cytotoxicity [8] -6.55% [at 15.8 µM] | cytotoxicity increase [9] 16.8% [at 15.8 µM]
